Hsp70 act: Hsp70 transcriptional activators, primary screen, cell-based, HeLa, Hsp70 promoter luciferase, luminescence, 10 µM. 200,000 tested, 0.04% active. HeLa Hsp70 promoter luciferase reporter; scaled: vehicle 0, proteasome-inhibitor control 100%. activation, % at 10 µM. AID 1203, 2008;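 active = activation above the mean across all tested compounds plus 3 SD, cutoff set per campaign, cut at about 5.5% in these data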;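 note: 100% = MG132 at 30 µM as the positive control and 0% = DMSO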
Insulin prom up: insulin promoter activators in MIN6 cells, imaging, high-content screening, mouse beta cells. MIN6 insulin promoter-GFP reporter; active compounds read high. 190,000 tested, 0.3% active. AID 1625, 2009. z-score at 5 µM;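 active = z-score above 3 at 5 µM with at least 500 cells counted in the well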
S1P4 antag: S1P4 receptor antagonists, primary screen, cell-based; Sphingosine 1-phosphate receptor 4 (Homo sapiens), O95977; S1P4-expressing cells, antagonist mode, reporter read-out; inhibition, % at 4.98 µM; 220,000 tested, 0.26% active; AID 1510, 2009; in the data active = inhibition above about 29%;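 note: 0% = wells stimulated with agonist and 100% = vehicle wells without agonist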
S1P4 agonist: S1P4 receptor agonists, primary screen, cell-based; Sphingosine 1-phosphate receptor 4 (Homo sapiens), O95977; S1P4-expressing cell line, agonist reporter assay; activation, % at 4.98 µM; 220,000 tested, 0.35% active; AID 1509, 2009; in the data active = activation above about 11%;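 note: 0% = DMSO vehicle and 100% = reference agonist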
INS promoter inh: inhibitors of insulin promoter-driven GFP, primary screen, imaging, TRM-6 cells (human fetal islet line), eGFP reporter, cell count | reporter expression induced with tamoxifen | inhibition, % at 2 µM | 130,000 tested, 0.9% active | AID 1273, 2008;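 active = inhibition above the mean plus 3 SD, with well images judged a real hit on visual review, cut at about 60% in these data, passing the limit was not always enough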
S1P3 antagonist: S1P3 receptor antagonists, primary screen, cell-based; CHO S1P3 NFAT-BLA reporter, FRET fluorescence, antagonist mode; inhibition, % at 4.98 µM; 170,000 tested, 0.27% active; AID 485, 2006;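 active = inhibition above the plate cutoff, the mean inhibition of test wells on that plate plus 3 SD, cut at about 28% in these data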;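 note: cells challenged with S1P at its EC80 of 0.8 µM; blue over green emission ratio from cleaved BLA substrate after 4 h stimulation; 0% = S1P-stimulated wells and 100% = unstimulated DMSO-only wells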
Target sequence (Q99500 whole entry, looked up): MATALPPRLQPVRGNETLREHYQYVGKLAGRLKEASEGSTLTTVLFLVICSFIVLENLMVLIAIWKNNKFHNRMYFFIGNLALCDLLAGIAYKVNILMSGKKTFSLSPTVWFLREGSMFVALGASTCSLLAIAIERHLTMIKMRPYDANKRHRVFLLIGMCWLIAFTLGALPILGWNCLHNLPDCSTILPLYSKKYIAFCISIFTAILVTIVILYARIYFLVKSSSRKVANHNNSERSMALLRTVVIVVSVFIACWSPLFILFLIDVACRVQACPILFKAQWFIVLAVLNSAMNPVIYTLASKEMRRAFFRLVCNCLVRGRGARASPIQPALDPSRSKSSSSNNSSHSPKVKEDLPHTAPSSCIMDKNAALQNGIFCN
Starred values were filed as active, the others as inactive; i = inactive; · = not tested or not shown. Compounds with a hit are over-represented: about 1.5% of the library has one in this group of screens.

SMILES	Hsp70 act	Insulin prom up	S1P4 antag	S1P4 agonist	INS promoter inh	S1P3 antagonist
S=c1[nH]ccn1-c1c(Cl)cccc1Cl	·	-0.22	-17	1	·	-1
Cc1cccc(C(=O)Nc2onc(C)c2C#N)c1	0	·	-8	1	0	·
COc1ccc(CN(C)CC(=O)Nc2cc(OC)c([N+](=O)[O-])cc2C)c(OC)c1	-1	0.15	5	4	71*	-1
O=C(NCCCn1ccnc1)Nc1ccc(Cl)cc1	0	0.02	-10	2	77*	-49
CCN(CC)S(=O)(=O)c1ccc(N2CCOCC2)c(NC(=O)C2CCCO2)c1 (stereo not given)	·	1.4	-10	-1	·	-9
O=c1[nH]nc(-c2ccc(F)cc2)cc1Cc1ccc(F)cc1	·	·	-4	1	·	4
Cc1cccc(NC(=O)Cn2c([N+](=O)[O-])cnc2C)c1C	0	0.18	-1	-1	39	0
COc1cccc(-c2cc(C(=O)Nc3c(C)nn(Cc4ccccc4)c3C)no2)c1	0	·	6	-2	38	54*
COCCn1c(-c2ccc(-c3ccc([N+](=O)[O-])cc3Br)o2)nc2c1c(=O)[nH]c(=O)n2CC(C)C	0	1.1	-7	-1	-114	4
S=C(Nc1ccc(Cl)cc1)N1CCCCC1	0	0.28	-9	1	16	-4
CC1(C)CC(=O)C2=C(C1)OC(N)=C(C#N)C2c1ccccc1 (stereo not given)	0	0	-16	0	·	-8
N#Cc1cccnc1N1CCN(C(=O)COCC(=O)O)CC1	·	1.1	1	2	·	6
CCCOc1ccc(/C=N/Nc2ccccc2[N+](=O)[O-])c(OCCC)c1	0	0.8	-21	-1	84*	2
CN(C)c1ccc(NC(=O)COC(=O)c2cc(=O)c3ccccc3o2)cc1	0	-1.4	-9	0	67*	3
Cc1ccc(NCCC(=O)c2cccs2)cc1	0	-0.49	1	-1	·	-17
O=C1CN(C(=O)COc2ncnc3ccccc23)c2ccccc2N1	0	4*	17	1	0	·
CC(C)(C)c1ccc(C(=O)NC(=S)NCc2cccnc2)cc1	0	0.21	-3	3	-50	1
NCCCCCC(=O)N/N=C/c1coc2ccccc2c1=O	·	·	5	0	·	0
O=C(NCc1cccnc1)c1ccc(NC(=O)c2ccco2)cc1	0	1.5	-9	-2	79*	·
c1cc2c3c(cccc3c1)C(N1CCCCC1)=N2	-1	-0.11	4	1	87*	-6
COc1ccc(NC(=O)C(c2ccc(OC)cc2)N(C)C(=O)CNC(C)=O)cc1 (stereo not given)	0	1.5	-12	3	77*	1
O=C(Oc1ccccc1OC(=O)N1CCOCC1)N1CCOCC1	0	1.2	-10	-2	-52	-3
Cc1ccc(NC(=O)COC(=O)CN2C(=O)NC(C)(C)C2=O)cc1S(=O)(=O)N1CCOCC1	0	0.18	-29	0	79*	3
Cn1cc(P(=S)(N2CCOCC2)N2CCOCC2)cc1P(=S)(N1CCOCC1)N1CCOCC1	0	-0.35	-1	0	·	2
O=C1COc2ccc(C(=O)CSc3nnc(-c4cccs4)n3Cc3ccccc3)cc2N1	0	0.42	4	0	·	0
SMILES	Hsp70 act	Insulin prom up	S1P4 antag	S1P4 agonist	INS promoter inh	S1P3 antagonist
COc1ccc(N2CCN(C(=O)c3ccc(-n4nc(C)cc4C)cc3)CC2)cc1	0	0.72	-17	-7	41	5
Cn1c(CSc2ncccn2)nnc1SCC(=O)N1CCCC1	0	0.32	-8	1	-53	-1
COc1ccc(OCCn2cc(/C(N)=N/O)c3ccccc32)cc1	0	3.1*	1	-1	-29	·
O=C(CSCCc1ccccn1)Nc1ccccn1	0	0.22	7	0	·	1
COc1ccc2c(=O)c3c(=O)n(-c4ccc(C)cc4)c(-c4ccccc4)nc3oc2c1	·	-1	1	0	·	-7
CS(=O)(=O)N1CCC(C(=O)Nc2ccc(OCc3ccccc3)cc2)CC1	0	0.01	-3	2	71*	-7
O=C(Nc1c(Cl)cc(Cl)cc1-c1nc2ccccc2s1)c1ccc(Br)o1	0	-0.22	-15	0	24	·
CCCCSC1=C(C#N)C(c2ccccc2C)CC(=O)N1 (stereo not given)	0	0.64	-5	0	·	102*
O=C(Oc1ccc2c(=O)c(Cl)coc2c1)c1ccncc1	0	-0.11	12	1	82*	·
CCN1C(=O)CC(N2CCN(c3ccc(C(=O)c4ccncc4)cc3)CC2)C1=O (stereo not given)	0	0.02	-10	1	70*	·
Cc1c(N2C(=O)c3cccc4cccc(c34)C2=O)c(=O)n(-c2ccccc2)n1C	0	0.73	-6	-1	69*	·
COC(CNC(=O)c1ccc(Cn2c(=S)[nH]c3cc4c(cc3c2=O)OCO4)cc1)OC	0	3.5*	-18	3	13	·
Cn1nc(C(=O)Nc2ccc(S(=O)(=O)NCc3ccco3)cc2)c2ccccc2c1=O	·	-0.37	8	1	·	-8
CC(C)OC(=O)c1c(NC(=O)CCC(=O)O)sc2c1CCCCC2	0	-0.59	-3	0	67*	4
CC(C)NC(=O)/C(C#N)=C\c1ccc(N(C)C)o1	0	12*	4	1	i	-14
CC1(C)Cc2c(c(-c3ccccc3Cl)[nH]c(=O)c2C#N)CO1	1	·	-22	1	56	·
c1cc2c3c(cccc3c1)C(N1CCCCCC1)=N2	0	·	-11	1	63	·
CCOC(=O)c1c(N)c(C#N)cn1-c1ccccc1	0	·	-1	-2	33	13
CCCC(=O)c1ccc(O)cc1O	·	-1.4	-15	0	·	4
Cc1ccc(C2C3CN(C(C)C)CC=C3C(C#N)=C(N)C2(C#N)C#N)cc1 (stereo not given)	·	10*	·	·	·	·
Cc1oc2cc(OCc3cnn(-c4ccccc4)c3)ccc2c(=O)c1Oc1ccccc1F	0	1.3	-9	-4	·	-7
O=C(NCc1ccc(F)cc1)C1CCCN(S(=O)(=O)c2cccnc2)C1 (stereo not given)	0	3.5*	-18	-2	·	-35
CCCN(CCC)S(=O)(=O)c1ccc(C(=O)NCc2ccc3c(c2)OCO3)cc1	0	-0.18	-12	0	·	-4
CCNc1nc(NCC)nc(N(n2cnnc2)S(=O)(=O)c2ccc(C)cc2)n1	0	-0.16	-21	1	80*	-1
Cc1cc(C(=O)CSc2ccc3c(c2)OCCO3)c(C)n1C1CC1	0	0.23	-10	1	0	-1
O=C(NCc1ccccc1)N1CCC(n2cnc3cc(F)ccc32)CC1	0	0.83	-13	1	78*	-4

Source: PubChem BioAssay
